The list is a sample of the results.
aSyn 5UTR act – Activators via SNCA 5'UTR binding, MLPCN. alpha-synuclein 5'UTR reporter, activators screen. activity score, % (tested at 7.5 µM), hits read low. 300,000 compounds, 7.1% hits. AID 1814, 2009; in the data active means activity score below about -60%
The depositor's hits bear a star.

CCOc1ccc(NC(=O)CN(c2ccc(OC)cc2)S(C)(=O)=O)cc1 was read as aSyn 5UTR act -138.2*.
`CC(=O)C(Sc1nn(C)c(=S)s1)C(=O)Nc1ccccc1` (stereo unspecified) gave aSyn 5UTR act -99.2*.
Screening Cc1ccc(C(=O)NCc2ccccn2)c(Cl)c1 returned aSyn 5UTR act -92.0*.
For O=[N+]([O-])c1ccc(O)c(/C=N/n2cnc3ccccc32)c1 the results were aSyn 5UTR act -67.0*.
O=c1cc(N2CCOCC2)cnn1-c1ccccc1 was read as aSyn 5UTR act -123.1*.
Screening Cc1ccc(C(=O)Nc2ccc3c(c2)CCC3)cc1S(=O)(=O)N1CCOCC1 returned aSyn 5UTR act -108.2*.
For NNC(=O)c1[nH]c2ccccc2c1-c1ccccc1 the results were aSyn 5UTR act 95.7.
COc1ccc(C(CC(=O)c2ccccc2)S(=O)(=O)c2ccc(C)cc2)cc1 (stereo unspecified) was read as aSyn 5UTR act -186.1*.
`CC(C)CC(=O)Nc1ccc(C(=O)NNC(=S)NC(=O)C2CCCCC2)cc1` gave aSyn 5UTR act 66.6.
`O=C(Nc1ccc2nn(-c3ccc(F)cc3)nc2c1)c1cccnc1` gave aSyn 5UTR act -93.6*.
`CCC(C)c1ccc(NC(=O)c2cccnc2)cc1` (stereo unspecified) gave aSyn 5UTR act -268.5*.
Screening O=C(CNC(=O)c1ccc(F)cc1)c1ccc(Cl)cc1 returned aSyn 5UTR act -167.9*.
O=C(CCCc1cccs1)Nc1nc2c(s1)CCCC2 was read as aSyn 5UTR act -171.0*.
Screening COc1ccc(Nc2nc(-c3cccs3)cs2)c(OC)c1 returned aSyn 5UTR act -195.6*.
C#CCOCCOCCOCCNc1nc(N2CCN(C(=O)CCCCCCCCCCNC(=O)[C@H](CCCCN)n3cc(C[C@@H](C)CC)nn3)CC2)nc(N2CCN(C(=O)CCCCCCCCCCNC(=O)[C@H](CCCCN)n3cc(C[C@@H](C)CC)nn3)CC2)n1 was read as aSyn 5UTR act 106.8.
CC(C)c1nnc(NC(=O)c2ccc3ccccc3c2)s1 was read as aSyn 5UTR act -64.4*.
For CN(C)c1ccc(/C=N/NC(=O)c2sccc2-n2cccc2)cc1 the results were aSyn 5UTR act -150.0*.
`Cc1ccc(/C=C2/SC(=S)N(CCCC(=O)Nc3ccc(O)cc3)C2=O)cc1` gave aSyn 5UTR act 86.3.
Screening Cc1ccc(N2C(=O)NC3(CCCCC3)C2=O)cc1 returned aSyn 5UTR act -64.0*.
For Cc1cc(/C=C2\C(=O)NN(c3ccccc3)C2=O)c(C)n1-c1ccccc1O the results were aSyn 5UTR act -131.6*.
For Brc1cccc(-c2n[nH]c(-c3ccccc3)n2)c1 the results were aSyn 5UTR act -76.9*.
Screening O=C(Nc1nccs1)c1ccc2nccnc2c1 returned aSyn 5UTR act -160.6*.
O=C(Cc1ccc2c(c1)CCCC2)Nc1ccc2ccccc2c1 was read as aSyn 5UTR act -160.5*.
Screening C/C(=N\OCc1nc2ccccc2c(=O)n1/N=C/c1cc([N+](=O)[O-])ccc1O)c1ccccc1 returned aSyn 5UTR act -61.8*.
Screening Cc1cccc(NC(=O)C(=O)NCc2ccccn2)c1 returned aSyn 5UTR act -70.4*.
Screening Cc1ccc2oc(/N=C(\N)NC(=O)C(C)(C)C)nc2c1 returned aSyn 5UTR act 96.1.
For COc1ccc(Sc2cnn(-c3ccccc3)c(=O)c2Cl)cc1 the results were aSyn 5UTR act -73.4*.
O=C(Nc1nccs1)c1ccc2ccccc2c1 was read as aSyn 5UTR act -114.2*.
Screening CNc1oc(-c2ccc(OCc3ccccc3)cc2)nc1C#N returned aSyn 5UTR act -96.1*.
Screening CSc1nncc(/C(C)=N\Nc2ccccc2C)n1 returned aSyn 5UTR act -81.3*.
For CCOc1ncccc1C(=O)OCc1ccc(C(=O)OC)cc1 the results were aSyn 5UTR act -126.0*.
O=C(Nc1ccc(N2CCOCC2)c(Cl)c1)c1ccc(Cl)cc1 was read as aSyn 5UTR act -126.4*.
Screening O=C(c1ccccc1)c1cc2ccccc2o1 returned aSyn 5UTR act -149.1*.
For CCn1c(COc2ccc(C)cc2)nc2ccccc21 the results were aSyn 5UTR act -125.6*.
For Cc1cc(C)c2nc(NC(=O)c3cc(C)on3)sc2c1 the results were aSyn 5UTR act -89.5*.
For Cc1ccc(-c2nnc(N(C)C(=O)c3cccnc3)s2)cc1 the results were aSyn 5UTR act -76.0*.
For CC(=O)Nc1cccc(NC(=O)C(=O)c2cn(CC(=O)N3CCCCC3)c3ccccc23)c1 the results were aSyn 5UTR act -121.5*.
`NC(N)=N/N=C/c1ccc(OCc2ccccc2)c(OCc2ccccc2)c1` gave aSyn 5UTR act 106.1.
`COc1ccc(-c2cn3cccnc3n2)cc1F` gave aSyn 5UTR act -107.7*.
COC(=O)C1=C(C)NC(C)=C(C(=O)OC)C1c1ccc(-c2cccc(Cl)c2Cl)o1 was read as aSyn 5UTR act -72.3*.
CCOc1ccc(NC(=O)N2CCC(c3nc4ccccc4[nH]3)CC2)cc1 was read as aSyn 5UTR act -71.1*.
Cc1ccc(-c2cc(-c3ccc(F)cc3)n[nH]2)c(O)c1 was read as aSyn 5UTR act -86.2*.
O=C1CC(c2ccccc2Cl)=NN(c2ncnc3ccccc23)C1=O was read as aSyn 5UTR act -73.7*.
COCC(=O)Nc1ccccc1C(=O)Nc1ccc(OC)cc1 was read as aSyn 5UTR act -90.1*.
For O=C(Nc1nnc(SCc2ccccc2F)s1)C1=COCCO1 the results were aSyn 5UTR act -117.2*.
For Cc1nn2c(=O)c(NC(=O)c3ccc(Cl)cc3)cnc2s1 the results were aSyn 5UTR act -65.6*.
For COc1ccc(NC(=O)c2ccc(-c3csc(C)n3)cc2)cc1 the results were aSyn 5UTR act -194.7*.
Screening Cc1ccc(C(=O)Nc2ccc(-c3csc(C)n3)cc2)cc1 returned aSyn 5UTR act -137.6*.
O=C1NC(=Nc2ccc3ccccc3c2)S/C1=C/c1ccco1 was read as aSyn 5UTR act -90.6*.
Cc1ccc(NC(=O)C(=O)c2c[nH]c3ccccc23)cc1 was read as aSyn 5UTR act -169.4*.
`CCN(Cc1ccccc1)c1ccc(/C=C(\C#N)c2ccccn2)cc1` gave aSyn 5UTR act -137.1*.
CCOn1c(=O)c(-c2cc3ccccc3o2)[n+]([O-])c2ccccc21 was read as aSyn 5UTR act -116.8*.
Screening Clc1ccccc1Cn1nnc2c(N3CCOCC3)nc(C3CC3)nc21 returned aSyn 5UTR act 54.6.
Oc1ccc(/C=N/Nc2ccc(C(F)(F)F)cn2)cc1 was read as aSyn 5UTR act -280.1*.
Screening Cc1ccc2nc(-c3cccnc3)oc2c1 returned aSyn 5UTR act -80.2*.
For Cc1cccc(-n2cnc3cc(C(=O)N4CCCCC4)ccc32)c1 the results were aSyn 5UTR act -74.0*.
For COc1ccc(-c2nc(C#N)c(NCC3CCCO3)o2)cc1OC (stereo unspecified) the results were aSyn 5UTR act -74.3*.
O=C(Nc1ccc(/C=C/c2nc3ccccc3o2)cc1)c1c(F)cccc1F was read as aSyn 5UTR act -171.5*.
Screening COc1ccc(O)c(-c2cc(-c3ccc(F)cc3)n[nH]2)c1 returned aSyn 5UTR act -121.1*.
For Cc1nc2c(ccc3c2ccc2nc(C)sc23)s1 the results were aSyn 5UTR act -112.5*.
`O=C(c1cn(-c2ccc(Cl)c(Cl)c2)nn1)C1CC1` gave aSyn 5UTR act -107.3*.
For CCC(=O)c1ccc(N2CCCCC2)c(F)c1 the results were aSyn 5UTR act -68.0*.
For Cc1ccc(NC(=O)Nc2cccs2)c(Cl)c1 the results were aSyn 5UTR act -201.0*.

Screening data as filed in PubChem.
